Experimental findings from PubChem BioAssay (Tox21) are described below.

Experiment [1] in a line: qHTS assay to identify small molecule agonists of the farnesoid-X-receptor (FXR) signaling pathway - cell viability counter screen (AID 743218). Note: nearly all actives have a fitted effect of over 45% in size. Note: potency is the fitted concentration of half-maximal effect. A digest of the protocol: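 Viability counter screen in the same wells: CellTiter-Glo luminescence, 30 min room-temperature incubation, measured after the beta-lactamase read. Cells were GeneBLAzer FXR-UAS-bla HEK 293T, compound-treated 16 h at 37C.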
A general note: In qHTS, concentration-response curves come from the screen itself.

Experiment [2] is described as follows: qHTS assay to identify small molecule antagonists of the farnesoid-X-receptor (FXR) signaling pathway - cell viability counter screen (AID 743221; active = well fitted cell-killing curve with a large enough effect in the repeat runs, not every such curve was filed as active; note: nearly all actives have a fitted effect of over 50% in size). Summed up:
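Cytotoxicity is taken from ATP luminescence (CellTiter-Glo, 30 min, room temperature) in FXR-bla HEK 293T cells previously incubated 16 h at 37 C with compound and chenodeoxycholic acid at 50 uM final.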

The target of experiment [3] is Vitamin D3 receptor (Homo sapiens) (UniProt P11473). Kind of experiment: qHTS assay to identify small molecule antagonists of the vitamin D receptor (VDR) signaling pathway (AID 743223; active = well fitted inhibition curve with a large enough effect in the signal ratio in the repeat runs, not every such curve was filed as active; the % refers to the signal ratio). Summed up:
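Quantitative HTS in VDR-bla reporter cells stimulated with 1alpha,25-dihydroxyvitamin D3, 3 nM final. Compound exposure 16 h, 37C, 5% CO2. Read-out: beta-lactamase FRET substrate fluorescence, 2 h RT.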

The nature of experiment [4]: qHTS assay to identify small molecule agonists of the peroxisome proliferator-activated receptor delta (PPARd) signaling pathway - cell viability counter screen (AID 743211). Note: nearly all actives have a fitted effect of over 55% in size. Summed up:
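Tox21 library compounds, delivered in DMSO, were incubated 17 h with PPARd-bla HEK293H cells; cytotoxicity was taken from CellTiter-Glo luminescence read 30 min after reagent addition.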

The target of experiment [5] is Vitamin D3 receptor (Homo sapiens) (UniProt P11473). Kind of experiment: qHTS assay to identify small molecule agonists of the vitamin D receptor (VDR) signaling pathway (AID 743222; calls by dose curve). A digest of the protocol: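 Agonist mode, beta-lactamase reporter: fluorescence from LiveBLAzer B/G FRET substrate (2 h, room temperature) read after 16 h compound treatment at 37 C of VDR-bla cells, which were pre-incubated 4 h after seeding.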

Experiment [6] is described as follows: qHTS assay to identify small molecule antagonists of the peroxisome proliferator-activated receptor delta (PPARd) signaling pathway - cell viability counter screen (AID 743213). Note: nearly all actives have a fitted effect of over 50% in size. Note: potency is the fitted concentration of half-maximal effect. Summed up: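 Cytotoxicity counter screen: CellTiter-Glo luminescence read 30 min after addition, in the same wells as the reporter assay. There, PPARd UAS-bla HEK293H cells (3000/well) were treated 17 h at 37 C with compound and 300 nM L165041.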

For experiment [7], the target named is Bile acid receptor (Homo sapiens) (UniProt Q96RI1). The experiment can be described thus: qHTS assay to identify small molecule antagonists of the farnesoid-X-receptor (FXR) signaling pathway (AID 743217; active = well fitted inhibition curve with a large enough effect in the signal ratio in the repeat runs, not every such curve was filed as active; the % refers to the signal ratio). Summed up:
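Antagonist mode: chenodeoxycholic acid at 50 uM final stimulates a UAS-driven beta-lactamase reporter in HEK 293T FXR-bla cells during 16 h, 37C compound exposure. Read-out is FRET substrate fluorescence after 2 h at room temperature.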

Experiment [8] shares this target. The experiment can be described thus: qHTS assay to identify small molecule agonists of the farnesoid-X-receptor (FXR) signaling pathway (AID 743220; active = well fitted activation curve with a large enough effect in the signal ratio in the repeat runs, not every such curve was filed as active; the % refers to the signal ratio). Summed up:
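FXR-UAS-bla HEK 293T cells carrying a UAS-driven beta-lactamase reporter were plated for 5 h at 37C/5% CO2, then exposed to DMSO-dissolved Tox21 10K compounds for 16 h at 37C. A LiveBLAzer B/G FRET substrate was loaded for 2 h at room temperature before fluorescence reading.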

The target in experiment [9] is Peroxisome proliferator-activated receptor delta (Homo sapiens) (UniProt Q03181). The experiment can be described thus: qHTS assay to identify small molecule antagonists of the peroxisome proliferator-activated receptor delta (PPARd) signaling pathway (AID 743215; active = well fitted inhibition curve with a large enough effect in the signal ratio in the repeat runs, not every such curve was filed as active; the % refers to the signal ratio;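 note: cells stimulated with agonist L165041 at 300 nM final during compound exposure; series mostly up to about 62 µM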). A digest of the protocol: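 Agonist L165041 (300 nM final) added with compound to PPARd-bla HEK293H UAS-bla reporter cells; 17 h incubation at 37 C. Read-out: LiveBLAzer FRET substrate, 2 h at room temperature, fluorescence intensity.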

Experiment [10] shares this target. Kind of experiment: qHTS assay to identify small molecule agonists of the peroxisome proliferator-activated receptor delta (PPARd) signaling pathway (AID 743212; calls by dose curve; note: potency is the fitted concentration of half-maximal effect). A digest of the protocol: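 Read-out: beta-lactamase FRET fluorescence after 2 h room-temperature incubation with LiveBLAzer B/G substrate. Cells were HEK293H carrying a UAS-bla reporter for PPARd, treated at 37 C with DMSO-dissolved compounds.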

Records with an inconclusive call do not appear. Activity calls are given as the source filed them. Unless noted, calls come from the whole dose curve; as a rule, active = well fitted curve in the direction sought with a large enough effect in the repeat runs; inconclusive = weak or mixed curves; inactive = no such curve, though single readings can be large; an effect the other way counts as inactive or inconclusive.

Bile acid receptor (Homo sapiens), sequence (Q96RI1 whole entry, looked up): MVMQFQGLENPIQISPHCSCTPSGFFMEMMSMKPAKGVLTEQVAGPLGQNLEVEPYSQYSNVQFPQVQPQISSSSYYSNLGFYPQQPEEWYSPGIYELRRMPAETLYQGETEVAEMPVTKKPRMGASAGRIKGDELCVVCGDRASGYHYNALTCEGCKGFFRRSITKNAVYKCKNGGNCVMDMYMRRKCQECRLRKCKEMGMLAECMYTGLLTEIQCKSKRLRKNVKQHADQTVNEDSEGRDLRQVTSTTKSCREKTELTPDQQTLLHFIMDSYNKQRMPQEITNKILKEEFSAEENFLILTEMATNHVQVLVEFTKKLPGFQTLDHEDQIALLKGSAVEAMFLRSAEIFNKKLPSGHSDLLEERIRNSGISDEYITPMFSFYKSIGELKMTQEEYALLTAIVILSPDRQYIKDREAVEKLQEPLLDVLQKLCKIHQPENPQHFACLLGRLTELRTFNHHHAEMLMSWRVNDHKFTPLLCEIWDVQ
Peroxisome proliferator-activated receptor delta (Homo sapiens), sequence (Q03181 whole entry, looked up): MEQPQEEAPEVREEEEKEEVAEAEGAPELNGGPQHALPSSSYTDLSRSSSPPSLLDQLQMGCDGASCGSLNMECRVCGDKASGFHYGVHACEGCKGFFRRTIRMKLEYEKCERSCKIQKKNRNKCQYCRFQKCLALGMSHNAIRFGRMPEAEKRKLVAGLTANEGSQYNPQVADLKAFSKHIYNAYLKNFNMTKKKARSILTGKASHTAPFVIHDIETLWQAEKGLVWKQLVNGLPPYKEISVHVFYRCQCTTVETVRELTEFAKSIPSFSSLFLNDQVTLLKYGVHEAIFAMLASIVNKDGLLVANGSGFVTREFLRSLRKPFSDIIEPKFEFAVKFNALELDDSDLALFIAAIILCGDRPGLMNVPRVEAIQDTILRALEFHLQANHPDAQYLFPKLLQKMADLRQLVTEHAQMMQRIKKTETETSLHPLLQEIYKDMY
Vitamin D3 receptor (Homo sapiens), sequence (P11473 whole entry, looked up): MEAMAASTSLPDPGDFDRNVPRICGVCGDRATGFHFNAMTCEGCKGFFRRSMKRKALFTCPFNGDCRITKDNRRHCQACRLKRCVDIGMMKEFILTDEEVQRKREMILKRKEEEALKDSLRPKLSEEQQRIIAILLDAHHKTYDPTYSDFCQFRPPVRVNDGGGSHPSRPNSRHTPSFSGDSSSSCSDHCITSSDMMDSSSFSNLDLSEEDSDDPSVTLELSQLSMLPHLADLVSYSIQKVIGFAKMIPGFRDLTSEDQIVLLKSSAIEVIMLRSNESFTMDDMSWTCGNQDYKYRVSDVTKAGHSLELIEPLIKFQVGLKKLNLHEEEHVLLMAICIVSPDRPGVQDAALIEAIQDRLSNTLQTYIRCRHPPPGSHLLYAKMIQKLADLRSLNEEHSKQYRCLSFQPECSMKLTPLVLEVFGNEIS

For `CCCCN(CCN(CCCC)C(=O)N1CCOCC1)C(=O)N1CCOCC1`, the Potency entry in [1], in experiment [2] and in [3] was “inactive” in each case.

For the compound `CC(C)C(O)(c1ccc(OC(F)(F)F)cc1)c1cncnc1` (centres undefined), the Potency entry in experiment [4], in experiment [1], in experiment [2], in experiment [5] and in [3] was “inactive” each time.

On to `O=C1C(=O)c2ccccc2C(O)=C1C1CCC(c2ccc(Cl)cc2)CC1` (centres undefined), for which the Potency entry in [6], in experiment [7], in [8] and in experiment [3] was “inactive” in each case.

Take `CCOC(=O)[C@H](CCc1ccccc1)N[C@@H](C)C(=O)N(CC(=O)O)C1Cc2ccccc2C1`: the Potency entry in experiment [9], in experiment [5] and in experiment [3] was “inactive” in each case.

Regarding `COc1cc(N)c(Cl)cc1C(=O)NC1CCN(CCCOc2ccc(F)cc2)CC1OC` (centres undefined), the Potency result in [10], in experiment [9] and in experiment [2] was “inactive” each time.

Take `c1csc(SSc2cccs2)c1`: the Potency entry in experiment [6], in experiment [9], in experiment [1], in experiment [5] and in experiment [3] was “inactive” in each case.

Take `COC(=O)C1=C(C)NC(C)=C(C(=O)O[C@@H]2CCCN(Cc3ccccc3)C2)[C@@H]1c1cccc([N+](=O)[O-])c1`: the Potency entry in experiment [6], in experiment [9], in experiment [5] and in experiment [3] was “inactive” throughout.

As to `CCCCC(CC)CN` (centres undefined), the Potency entry in experiment [9] and in experiment [3] was “inactive” throughout.

Consider `C=CC(=O)OCC1CC2CC1C1CCC(COC(=O)C=C)C21` (centres undefined), for which the Potency entry in [4], in experiment [1] and in experiment [5] was “inactive” in each case.

As to `O=C1NCCN1CCO`, the Potency result in experiment [4], in experiment [1], in experiment [2] and in [3] was “inactive” throughout.

In the case of `O=C=Nc1ccc(Cl)c(Cl)c1`, the Potency entry in experiment [10], in [9], in [7], in [8], in experiment [5] and in experiment [3] was “inactive” throughout. For the same compound, in experiment [1], the Potency is 30.4 µM (active).

In the case of `O=C1Cc2ccccc2N1c1c(Cl)cccc1Cl`, the Potency entry in [6], in experiment [9], in experiment [7], in experiment [8], in experiment [2] and in experiment [5] was “inactive” each time.

As to `O=C(CCCN1CC=C(n2c(=O)[nH]c3ccccc32)CC1)c1ccc(F)cc1`, the Potency entry in experiment [10], in experiment [9], in experiment [1] and in experiment [2] was “inactive” throughout.

Regarding `O=C=Nc1cccc(C(F)(F)F)c1`, the Potency entry in experiment [10] and in experiment [9] was “inactive” each time.

`CCOC(=O)c1ccc(C#Cc2ccc3c(c2)C(C)(C)CCS3)nc1`: the Potency entry in experiment [6], in experiment [1] and in experiment [2] was “inactive” each time.

With `CN(C)CCN1C(=O)c2ccccc2N(C)c2ccccc21`, the Potency entry in experiment [10], in experiment [6], in [9], in experiment [7], in experiment [1] and in experiment [8] was “inactive” in each case. Further, the Potency result in [2] and in [3] was “inactive” each time.

With `O=[N+]([O-])c1cc(C2CCCCC2)c(O)c([N+](=O)[O-])c1`, the Potency result in experiment [1] and in experiment [8] was “inactive” each time.

Turning to `CN(C(=O)CN(CCO)CC(=O)N(C)C(C)(C)Cc1ccccc1)C(C)(C)Cc1ccccc1`, the Potency result in [10], in experiment [6], in [9], in [7], in [8] and in experiment [2] was “inactive” throughout. In experiment [3], the Potency entry was “inactive”.

For `Nc1ccc(N=Nc2ccccc2)c(N)c1`, the Potency result in experiment [10], in experiment [7], in [1], in experiment [8] and in experiment [2] was “inactive” each time.

Take `C=C(C)CCCC(C)CCO` (centres undefined): the Potency result in [10], in experiment [6], in experiment [1] and in experiment [2] was “inactive” in each case.

As for `CCCCCC[C@@H](O)C/C=C\CCCCCCCC(=O)O`, the Potency in experiment [10] was 43.6 µM (active); in [6], 49 µM (active). The Potency result in [9], in experiment [7] and in experiment [3] was “inactive” in each case.

As for `CCCCN1CCCC1C(=O)Nc1c(C)cc(C)cc1C` (centres undefined), the Potency result in experiment [4], in experiment [1], in [2], in experiment [5] and in experiment [3] was “inactive” in each case.

For `COc1ccccc1NC(=O)c1cc2ccccc2cc1O`, the Potency in experiment [6] was 43.6 µM (active).

For `C=C/C(C)=C/C/C=C(\C)CCC=C(C)C`, the Potency entry in experiment [10], in experiment [6], in experiment [9], in experiment [7], in experiment [2] and in experiment [3] was “inactive” throughout.

`C=C(C)[C@@H]1CCC2=CCC[C@@H](C)[C@]2(C)C1`: the Potency result in experiment [6], in [2] and in experiment [5] was “inactive” in each case.

Regarding `C[C@@]12CCC[C@H]1[C@@H]1CC[C@H]3C[C@@H](O)CC[C@]3(C)[C@H]1CC2`, the Potency result in [10], in [6], in [1] and in experiment [8] was “inactive” throughout.

Regarding `C[C@]12CC[C@@H]3c4ccc(O)cc4CC[C@H]3[C@@H]1CC[C@@H]2OC(=O)CCC1CCCC1`, the Potency entry in experiment [10], in [6], in experiment [9], in experiment [1], in [8] and in experiment [2] was “inactive” in each case. In addition, the Potency result in experiment [5] and in experiment [3] was “inactive” in each case.

Regarding `CN(C)CCC=C1c2ccccc2C=Cc2ccccc21`, the Potency in [6] was 23.7 µM (active); in experiment [1] it was 11.9 µM (active). The Potency result in experiment [9] and in [3] was “inactive” each time.

As to `CN1CCCN=C1COC(=O)C(O)(c1ccccc1)C1CCCCC1` (centres undefined), the Potency entry in [10], in experiment [9], in experiment [7], in experiment [1], in experiment [8] and in experiment [2] was “inactive” each time.

Take `CCC(C)COC(=O)CC(C)C` (centres undefined): the Potency result in experiment [6], in experiment [9], in [5] and in [3] was “inactive” in each case. The Potency in experiment [1] is 24.5 µM (active).

Take `O=C(Nc1cccc2c(=O)cc(-c3nn[nH]n3)oc12)c1ccc(OCCCCc2ccccc2)cc1`: the Potency entry in experiment [10], in [9] and in experiment [2] was “inactive” each time.
